Screening results from PubChem.
tim10-1 inh: growth inhibitors of tim10-1 mutant yeast; inhibition, % at 20 µM; S. cerevisiae tim10-1 ts strain growth, BacTiter-Glo, 24 h; 330,000 tested, 2.2% active; AID 463190;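 active means inhibition of at least 40%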;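 further: mutant grown at 25 °C; 0% = DMSO wells with yeast and 100% = wells holding no yeast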
TIM10 inh: growth inhibitors of TIM10 yeast strain | 330,000 tested, 1.4% active | inhibition, % at 10 µM | S. cerevisiae TIM10 strain growth, BacTiter-Glo luminescence, 24 h | AID 463195;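 active means inhibition of 40% or more at the single tested concentration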;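 further: wild-type TIM10 isogenic control strain grown at permissive 25 °C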
PfHsp90 set2: inhibits growth of yeast expressing Plasmodium falciparum Hsp90 | S. cerevisiae expressing PfHsp90, BacTiter-Glo ATP, 48 h; yeast lacking PDR1 and PDR3 efflux regulators | inhibition, % at 9.4 µM | 310,000 tested, 0.32% active;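 active means every replicate shows inhibition above about 80%, whatever the replicate mean, limit read from the data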;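 further: 0% = DMSO neutral controls and 100% = 20 µM radicicol positive controls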
NALP3 yeast inh: blocks the NALP3 inflammasome reconstituted in yeast. Yeast reconstituted NLRP3/ASC/caspase-1, beta-gal luminescence, 24 h. AID 2825. 330,000 tested, 0.39% active. inhibition, % at 10 µM;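 active means inhibition of 50% or more; inactive means inhibition below 50%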;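 further: plate controls were induced DMSO wells for no effect and uninduced yeast grown without galactose for full effect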
tim23-1 inh: inhibits growth of tim23-1 mutant yeast. S. cerevisiae tim23-1 growth, BacTiter-Glo luminescence, 24 h. inhibition, % at 20 µM. 330,000 tested, 1.3% active. AID 463212;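 active means growth inhibition of the mutant yeast at or above 50%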;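 further: temperature-sensitive mutant grown at 25 °C; plate controls were DMSO-treated mutant yeast for no effect and medium wells lacking yeast for full effect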
tim10-1 conf: tim10-1 yeast growth inhibition, confirmed. 7,400 tested, 56% active. S. cerevisiae tim10-1 ts strain growth, BacTiter-Glo, 24 h. inhibition, % at 20 µM. shares compounds with tim10-1 inh;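 active means inhibition of yeast growth at or above a set limit in either of two repeat tests at 20 µM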;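 further: tim10-1 mutant grown at permissive 25 °C to find synthetic lethal compounds; 0% = DMSO yeast wells and 100% = medium wells without yeast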
TIM10 conf: TIM10 yeast growth inhibition, confirmed | 4,600 tested, 63% active | shares compounds with TIM10 inh | S. cerevisiae tim10 strain growth, BacTiter-Glo luminescence, 24 h | AID 463215 | inhibition, % at 10 µM;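 active means inhibition of yeast growth at or above a set limit in either of two replicates at 10 µM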;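 further: this counterscreen used the strain with wild-type TIM10; 0% = yeast with DMSO and 100% = medium wells lacking yeast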
tim23-1 confirm: confirmation of tim23-1 mutant yeast growth inhibitors. inhibition, % at 20 µM. AID 463218. S. cerevisiae tim23-1 growth, BacTiter-Glo luminescence, 24 h. shares compounds with tim23-1 inh. 4,400 tested, 83% active;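 active means inhibition above about 39% in either of two replicate wells at 20 µM, limit read from the data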;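 further: temperature-sensitive tim23-1 mutant grown at 25 °C; 0% = DMSO wells with yeast and 100% = medium wells without yeast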
* = called active by the depositor; / = no result given. Most compounds without a hit are left out; they make up all but 3.7% or so of the library.

SMILES | tim10-1 inh | TIM10 inh | PfHsp90 set2 | NALP3 yeast inh | tim23-1 inh | tim10-1 conf | TIM10 conf | tim23-1 confirm
Cc1ccsc1C(=O)N1CCN(c2ncc(C(F)(F)F)cc2Cl)CC1 | 18 | 14 | -43 | 7 | 32 | / | / | /
COc1ccc(C(=Cc2ccccc2)C(=O)O)cc1 | / | / | -7 | / | / | / | / | /
CCOC(=O)c1ccc(NC(=S)NC(=O)C2CCCC2)cc1 | 48* | 41* | -22 | 27 | 58* | 36* | 53* | 44*
O=C(Nc1ccccc1)N1CCn2c1nc1ccccc12 | 37 | 5 | 3 | -3 | 28 | / | / | /
O=C(CSC(=S)N1CCCC1)c1cc(Br)cc(Br)c1O | 58* | 57* | / | 15 | 52* | 46* | 48* | 66*
Cc1ccc(-n2cc(-c3ccccc3)c3c(=O)[nH]cnc32)cc1 | 48* | 49* | -49 | -77 | 57* | 32* | -39 | 43*
Nc1ncnc2c1ncn2[C@@H]1O[C@H](COP(=O)(O)O)[C@@H](O)[C@H]1O | 87* | 76* | 70 | 10 | 84* | 85* | 66* | 90*
CC(=O)N=C1C=CC(=CN(O)C(C)(C)Cc2ccccc2)C=C1 | 9 | 1 | -22 | 4 | 18 | / | / | /
Cc1ccc(/C(N)=N/OC(=O)N2c3ccccc3Sc3ccccc32)cc1 | 63* | 86* | 4 | 16 | 68* | 50* | 80* | 46*
O=C(Cc1ccc(Br)cc1)c1ccc(O)cc1O | 58* | 61* | 15 | 34 | 63* | 66* | 57* | 53*
Cc1cccn2c(=O)c(/C=C(\C#N)C(N)=O)c(N3CCN(c4cccc(Cl)c4)CC3)nc12 | 22 | 24 | -17 | 15 | 13 | / | / | /
COc1ccc(-c2nn(-c3ccccc3)cc2C(=O)N2CCN(S(=O)(=O)c3ccccc3C#N)CC2)cc1 | -8 | 7 | / | 21 | -9 | / | / | /
Cc1c(C#N)c(N=CN(C)C)c(C(=O)c2ccc(Br)cc2)n1-c1ccccc1 | 41* | 42* | 22 | 7 | 56* | 25 | 22 | 35
O=C(Nc1ccc(Cl)cc1C(=O)Nc1ccc(Br)cn1)c1ccco1 | 45* | 44* | 13 | 26 | 60* | 42* | 48* | 58*
c1cc(C2CCCCC2)ccc1Oc1nc(N2CCOCC2)nc(N2CCOCC2)n1 | 44* | 52* | -72 | -15 | 10 | 5 | 33* | /
Cc1nn(Cc2c(F)c(F)c(F)c(F)c2F)c(C)c1NC(=O)c1ccc(COc2ccccc2Cl)cc1 | / | / | 18 | / | / | / | / | /
CC1=NOC(=O)/C1=C\c1ccc(-c2ccc(Cl)cc2Cl)o1 | 46* | 21 | 72 | 8 | 81* | 46* | / | 51*
CCCNC(=O)c1ccc2c(c1)C1C3CCC(C3)C1C(c1ccccc1)N2 (stereo unspecified) | 47* | 37 | -16 | 1 | 53* | 44* | / | 57*
CCOC(=O)c1ccc(NC(=O)c2ccc(CN3CCOCC3)cc2)cc1 | -15 | -22 | -3 | 12 | 7 | / | / | /
COc1ccc(OC)c(NC(=O)Nc2cccnc2)c1 | 9 | 10 | 38 | 11 | 17 | / | / | /
Nc1c(C(=O)c2ccccc2)oc2ccc(Br)cc12 | 45* | 52* | -35 | 14 | 29 | 18 | 33* | /
C#CCOCCOCCOCCNc1nc(N2CCN(C(=O)CCCCCCCCCCNC(=O)[C@H](CCCCN)n3cc(C)nn3)CC2)nc(N2CCN(C(=O)CCCCCCCCCCNC(=O)[C@H](CCCN=C(N)N)n3cc(C[C@@H](C)CC)nn3)CC2)n1 | 40* | 9 | / | 8 | 50* | 13 | / | 64*
Cc1ccc(Nc2nc(=O)c3cccnc3s2)c(Br)c1 | 47* | 31 | 17 | 32 | 51* | 36* | / | 50*
Nc1cc(-c2ccc(Br)cc2)nn1Cc1ccccc1 | / | / | 2 | / | / | / | / | /
O=Nc1c(-c2cccc([N+](=O)[O-])c2)nc2ncccn12 | 91* | 84* | / | 20 | 89* | 91* | 98* | 73*
SMILES | tim10-1 inh | TIM10 inh | PfHsp90 set2 | NALP3 yeast inh | tim23-1 inh | tim10-1 conf | TIM10 conf | tim23-1 confirm
O/C=c1\ccc2cccc3nc(C(F)(F)F)nc1c23 | 63* | 52* | 8 | 3 | 50* | 54* | 51* | 50*
Cc1ccc(C)c(C(=O)O/N=C(\N)c2ccc(Br)cc2)c1 | 57* | 87* | -4 | 33 | 86* | 33* | 87* | 61*
CC(=O)Nc1ccc(C=CC=Cc2cccc([N+](=O)[O-])c2)cc1 | / | / | -35 | / | / | / | / | /
COc1ccc(-n2cnnc2SCC(=O)N2CCN(c3ccccc3)CC2)cc1 | 13 | -4 | -2 | 4 | 5 | / | / | /
N/C(Cc1ccc(Cl)cc1Cl)=N\OC(=O)c1ccccc1F | 63* | 81* | 4 | 4 | 65* | 14 | 88* | 53*
N/C(=C\C(=O)c1cc(Cl)ccc1O)C(Cl)(Cl)Cl | 40* | 42* | -22 | -16 | 73* | 48* | 31 | 37
O=C1OC(c2ccccc2)=N/C1=C/c1cccc(OC(=O)c2cccs2)c1 | 48* | 51* | 25 | 23 | 9 | 25 | 0 | /
O=C(OCc1nnc(-c2ccccc2)o1)c1ccc([N+](=O)[O-])o1 | 78* | -36 | / | 3 | 80* | 59* | / | 84*
CCOC(=O)Cc1csc(NC(=S)NC(=O)CC(C)C)n1 | 50* | 42* | -29 | -47 | 55* | 47* | 39* | 56*
COC(=O)C1CN(C(=O)C(C)Oc2ccc(F)cc2)c2ccccc2O1 (stereo unspecified) | 14 | 3 | -5 | 5 | 5 | / | / | /
Fc1ccccc1-c1n[nH]c(=S)n1CC1CCCO1 (stereo unspecified) | -7 | -1 | -3 | 3 | 6 | / | / | /
CCCc1ccc(/C=C2\C(=O)c3ccccc3C(O)=C2C(=O)OCC)cc1 | 66* | 45* | / | 4 | 52* | 66* | 48* | 57*
O=C1C2C(c3ccccc3)CC=CC2[C@H](c2ccoc2)N1Cc1ccccc1 (stereo partly specified) | 34 | 12 | -13 | 14 | 8 | / | / | /
CN(C)S(=O)(=O)c1cccc(NC(=O)c2ccc(COc3ccccc3)cc2)c1 | 28 | 20 | -49 | -6 | 21 | / | / | /
Oc1cccc(Nc2nc(O)c(/C=C3\C=Nc4ccccc43)s2)c1 | -1 | 18 | -18 | 12 | -7 | / | / | /
COc1ccc(CCNC(=O)c2cc(-c3ccccc3)c(N3CCOCC3)s2)cc1OC | 11 | -14 | -11 | 3 | 20 | / | / | /
COCCOC(=O)/C(=C/c1ccc(OC(=O)c2ccccc2)cc1)C(C)=O | 73* | 80* | 108* | 25 | 90* | 65* | 3 | 88*
CCOC(=O)c1sc(=NC(=O)c2c(F)cccc2F)n(C)c1C | 43* | 47* | 24 | 41 | 56* | -20 | 46* | 76*
NS(=O)(=O)c1cccc(NC(=O)Nc2ccccc2)c1 | 11 | -10 | 8 | 23 | 5 | / | / | /
